Laboratory results published in ChEMBL document CHEMBL4513216, “Probing the Open Global Health Chemical Diversity Library for Multistage-Active Starting Points for Next-Generation Antimalarials” (ACS Infect Dis, 2020).
In all, about 69,000 compounds went through this assay and about 8,600 (12%) showed an effect of 50% or more. The sample as a whole holds a higher share of strong results than the screen did.

The compounds below were run on Plasmodium berghei (assay: Screen against P. berghei liver stage (PbLuc), transformed with Luciferase, at 10uM). Details: tested at 10 uM.
Assay type: functional, HepG2
`CC1CNC(=O)CCN1Cc1cc(O)c2cccc(F)c2n1` (stereo unspecified) was tested, and the INHIBITION was 51.2%.
`COc1cccc2c1OCCCN(c1nc(N)nc3c1CCNC3)C2` gave an INHIBITION of 27.6%.
`CCOc1c(Cl)cc(/C=C/c2ncc(C(=O)O)s2)cc1OC` showed an INHIBITION of 7.27%.
For `N#Cc1ccccc1N1CCCN(C(=O)CCc2ccco2)CC1`, the INHIBITION was -2.53%.
For `CCc1nnc2n1CCN(Cc1csc(Cc3ccccc3)n1)C2`, the INHIBITION was 19.2%.
`O=C(c1ccc2[nH]nnc2c1)N1CCC(Nc2cccnn2)CC1` was tested, and the INHIBITION was 33.3%.
Work on `O=C1CC[C@H]2[C@H](CCN2C(=O)N2CCCC2)N1Cc1ccncc1` yielded an INHIBITION of 41.2%.
Compound `O=C(NCCN1CCOCC1)c1scnc1Cl` has an INHIBITION of 23.7%.
In the case of `Fc1ccccc1OCCc1cc(C2CCNC2)n[nH]1` (stereo unspecified), the INHIBITION is reported as -14.1%.
`CC(NCC(=O)Nc1ccc(N2CCCCCC2)cc1)c1cccs1` (stereo unspecified) showed an INHIBITION of 64.9%.
In the case of `CCN(CC1CCOC1)C(=O)c1cc(OC)c2c(c1)OCCO2` (stereo unspecified), the INHIBITION is reported as 30.9%.
`Cc1noc(-c2ccnc(Oc3ccccc3CN3CCCCC3)c2)n1` showed an INHIBITION of 56.3%.
In the case of `CCOC(=O)N1CCN(C(=O)c2snnc2-c2ccc(OC)cc2)CC1`, the INHIBITION is reported as 4.66%.
For `CC(=O)N1CCCC2(CCN(C(=O)c3ccc(Cl)c(C(F)(F)F)c3)C2)C1` (stereo unspecified), the INHIBITION was 32.2%.
In the case of `Cc1cc(S(=O)(=O)N2CCC(N3CCC(O)C3)CC2)c(Cl)cc1Cl` (stereo unspecified), the INHIBITION is reported as 71.1%.
`Cn1cc(C(=O)Nc2ccc(CC(=O)NCC(F)(F)F)cc2)nn1` was tested, and the INHIBITION was 50.5%.
With `CC(NCc1cccnc1)c1cc2c(cc1Br)OCCO2` (stereo unspecified) the INHIBITION was 15%.
In the case of `CCc1cnc(N2CC3(CCN(Cc4ccsc4)C3)C2)nc1`, the INHIBITION is reported as 7.39%.
`CS(=O)(=O)N1C[C@H]2CC[C@@H](C1)N(C(=O)Cn1nc3ccccc3n1)C2` gave an INHIBITION of 21.7%.
`COc1cc(N2CCC3(CCN(Cc4csc(C)n4)C3)CC2)ncn1` gave an INHIBITION of 55.7%.
`C[C@H]1C[C@@H]2CCN(C(=O)c3ccccn3)C[C@H]2O1` showed an INHIBITION of -0.813%.
In the case of `Cc1nccn1C1CCCN(C(=O)c2ccc3cc[nH]c3c2)C1` (stereo unspecified), the INHIBITION is reported as 4.52%.
`CS(=O)(=O)CCn1ccc(NC(=O)Cc2ccccc2Cl)n1` gave an INHIBITION of 25.2%.
With `COc1ccccc1CN1C[C@@H](F)[C@@H](OCc2nc3ccccc3[nH]2)C1` the INHIBITION was 45.2%.
`COCC(=O)N1CCCC(c2cccc(-n3ccnc3)n2)C1` (stereo unspecified) gave an INHIBITION of 36.7%.
`Cc1cccc(CN2C(=O)CC[C@@H]3[C@H]2CCN3CC2CCOCC2)n1` gave an INHIBITION of 38.1%.
`NC(=O)c1cccc(CCNC(=O)N2Cc3ccccc3C2)c1` was tested, and the INHIBITION was 26.5%.
Work on `CNc1oc(-c2cc(S(=O)(=O)N3CCCCCC3)c(C)o2)nc1C#N` yielded an INHIBITION of 39.5%.
`CCOc1ccc(CN2CCC(c3[nH]ncc3C)C2)cc1CO` (stereo unspecified) was tested, and the INHIBITION was 14.65%.
`Cc1nc(N(C)C2CCCCC2)ncc1C(C)NC(=O)c1cccnc1` (stereo unspecified) showed an INHIBITION of 77.5%.
`O=C(Nc1cccc(C2SCCS2)c1)C1CCCN1c1nccs1` (stereo unspecified) gave an INHIBITION of 50.7%.
`COc1ccc(Cl)cc1CNC(=O)CN1CCC2(CCOC2)C1` (stereo unspecified) gave an INHIBITION of 39.6%.
Work on `Cn1cc(C(=O)NCc2cn3c(n2)CN(CC2CCCC2)CC3)cn1` yielded an INHIBITION of -2.17%.
`Cc1noc(-c2ccc(N(C)Cc3ccncc3C)nc2)n1` was tested, and the INHIBITION was -3.58%.
`CCC(Nc1ccc(Oc2cccc(C#N)c2)cc1)C(N)=O` (stereo unspecified) showed an INHIBITION of 39.7%.
Compound `O=C1c2cccnc2OC(CN2CCOCC2)CN1CC1CC1` (stereo unspecified) has an INHIBITION of 24.5%.
With `CC(C)(C)c1cn(CC2CCCN(c3cnc4ccccc4n3)C2)nn1` (stereo unspecified) the INHIBITION was 89.6%.
Work on `CC(NC(=O)c1cccs1)C(=O)NCc1ccccn1` (stereo unspecified) yielded an INHIBITION of 21.6%.
Compound `CCc1c(C)nn2c(O)cc(C3CCN(C(=O)c4ccn(C)n4)C3)nc12` (stereo unspecified) has an INHIBITION of 3.623%.
`COCC(=O)N1C[C@H]2CNC[C@@]2(C(=O)NCc2snnc2C)C1` showed an INHIBITION of -21.8%.
`COC(=O)c1ccc(N2CCN(C(=O)c3cnn(C)c3)C(C)C2)cc1` (stereo unspecified) showed an INHIBITION of 63.6%.
`CC(C)c1noc(-c2ccc(NCCCN3CCCC(O)C3)nc2)n1` (stereo unspecified) showed an INHIBITION of 53%.
`CS(=O)(=O)c1ccc(-c2nc(C(=O)N3CCCC3)n3ccccc23)cc1` gave an INHIBITION of -42.9%.
In the case of `O=S(=O)(C1CC1)N1CCC2(CN(c3ccccn3)C2)C1`, the INHIBITION is reported as 24.9%.
Work on `CCN(C)Cc1n[nH]c(=O)n1-c1ccc(C)c(C)c1` yielded an INHIBITION of 46.7%.
Work on `Cc1nccnc1C1CCN(C2CCCC2O)CC1` (stereo unspecified) yielded an INHIBITION of -59.6%.
`c1cn2c(n1)CN(Cc1ccsc1)CC(Cn1cncn1)C2` (stereo unspecified) gave an INHIBITION of 49.7%.
`O=C(CCCSc1ccc(NC(=O)C2CC2)nn1)NCC1CCCO1` (stereo unspecified) was tested, and the INHIBITION was 34.6%.
For `CCn1cc(C(=O)N2CCCC(c3nccs3)C2)cn1` (stereo unspecified), the INHIBITION was 56%.
Compound `Cc1csc(CNCc2c(C)nn(C)c2N2CCOCC2)n1` has an INHIBITION of -19.7%.
Work on `CCN(C)CC1CCN(C(=O)Nc2ccc(C)cc2)C1` (stereo unspecified) yielded an INHIBITION of -45.4%.
`COc1c(CNC(c2ccccc2)c2ccc(F)cc2)c(C)nn1C` (stereo unspecified) gave an INHIBITION of 35.4%.
Work on `Cc1cccc(-c2nccn2C2CC(=O)N(C(C)C)C2)n1` (stereo unspecified) yielded an INHIBITION of 25.9%.
Work on `CNC(=O)CS(=O)(=O)C1CCN(S(=O)(=O)c2ccccc2Br)CC1` yielded an INHIBITION of -26.6%.
`CS(=O)(=O)CCN(CCCO)C1CCc2ccccc21` (stereo unspecified) gave an INHIBITION of 18.3%.
`COCCN1CCc2cc(C(=O)O)c(NCC3CC3)nc2CC1` gave an INHIBITION of -17.2%.
